Results reported in ChEMBL document CHEMBL3433997, “St. Jude Leishmania screening dataset” (2016).

Experiments:
Type in all cases: functional
[1] = biological target: Solute carrier family 2, facilitated glucose transporter member 1 (Homo sapiens) (UniProt P11166); assay: ST_JUDE_LEISH: Cytotoxicity at 2uM final concentration against transgenic Leishmania Mexicana promastigotes LmGLUT1 that are glucose transport deficient and complemented with the human glucose transporter GLUT1. Activity is measured by DNA content using SYBR green in vitro
[2] = biological target: Hexose transporter 1 (Plasmodium falciparum) (UniProt O97467); assay: ST_JUDE_LEISH: Cytotoxicity at 2uM final concentration against transgenic Leishmania Mexicana promastigotes LmPfHT that are glucose transport deficient and complemented with the Plasmodium falciparum hexose transporter. Activity is measured by DNA content using SYBR green in vitro
[3] = biological target: Glucose transporter (Leishmania mexicana) (UniProt O61059); assay: ST_JUDE_LEISH: Cytotoxicity at 2uM final concentration against transgenic Leishmania Mexicana promastigotes LmGT2 that are glucose transport deficient and complemented with the L. Mexicana glucose transporter 2. Activity is measured by DNA content using SYBR green in vitro

Chain of Solute carrier family 2, facilitated glucose transporter member 1 (Homo sapiens) (P11166 whole entry): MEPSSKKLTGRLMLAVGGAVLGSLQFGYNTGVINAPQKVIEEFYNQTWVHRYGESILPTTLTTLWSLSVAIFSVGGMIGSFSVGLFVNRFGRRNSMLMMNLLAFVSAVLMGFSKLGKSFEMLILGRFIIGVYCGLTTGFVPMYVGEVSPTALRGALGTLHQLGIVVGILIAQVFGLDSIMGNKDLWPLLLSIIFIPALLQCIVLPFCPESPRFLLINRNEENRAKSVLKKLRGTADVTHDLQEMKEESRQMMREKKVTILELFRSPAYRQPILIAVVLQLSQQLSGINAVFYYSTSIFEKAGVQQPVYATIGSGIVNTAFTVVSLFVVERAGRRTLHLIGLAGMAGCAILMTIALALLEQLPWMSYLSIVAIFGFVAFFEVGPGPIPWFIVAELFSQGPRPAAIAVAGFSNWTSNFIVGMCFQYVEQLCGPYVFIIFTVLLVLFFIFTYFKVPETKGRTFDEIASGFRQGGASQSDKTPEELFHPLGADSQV

Structure (SMILES) | inhibition [1] [%] | inhibition [2] [%] | inhibition [3] [%]
CNCCNCc1cccc(-c2ccc(-c3nc4ccccc4[nH]3)s2)c1 | 1.51 | 1.53 | 5.06
CCN1CCN(c2cc(C)c3cc(NC(=O)c4cc(OC)cc(OC)c4)ccc3n2)CC1 | -0.26 | 1.03 | 2.19
O=C(Nc1cccc(CN2CCCN(Cc3ccc(F)cc3)CC2)c1)c1cc2ccccc2s1 | -2.26 | -1.55 | -0.88
O=S(=O)(c1ccccc1Cl)N1CCCCC(c2ccc(C(F)(F)F)cc2)=N1 | 1.24 | 2.48 | -2.05
O=C(Nc1cccc(C(F)(F)F)c1)c1cccc(S(=O)(=O)NCC2CCN(CC3CCCCC3)CC2)c1 | 0.21 | -0.63 | -0.78
CCCc1ccc(C2CCN(CCCCNC(=O)c3ccc(NC(=O)c4ccc(Cl)cc4)cc3)CC2)cc1 | 0.56 | -1 | 0.1
O=C(Nc1cccnc1)c1cc(-c2cccnc2)nc2ccc(Br)cc12 | 7.01 | 1.51 | -1.18
COc1cc(CNCCCNc2cc(=O)c3ccccc3[nH]2)c2c(c1)C(C)CN2C(=O)OC(C)(C)C (centres undefined) | 9.27 | 10.7 | 4.19
CN(C)CCNC(=O)c1ccc2c(c1)n(C1CCN(S(=O)(=O)c3ccc(-c4ccccc4)cc3)CC1)c(=O)n2CC1CCCCC1 | -1.79 | -0.94 | -1.74
CCN(c1ccc(F)cc1)S(=O)(=O)c1cc(Br)cc2c1N(C(=O)C1CC1)CC2 | 0.4 | 1.32 | 3.74
CS(=O)(=O)Cc1ccc(Nc2nccc(-c3c(-c4cccc(NC(=O)c5c(F)cccc5F)c4)nn4ncccc34)n2)cc1 | 12 | 8.45 | 2.78
O=C(CCCCCNC(=O)c1ccc(O)c(-c2ccc(Cl)c(Cl)c2)c1)NCCN1CCCC1 | 1.19 | 0.7 | 1.56
CCCCCOc1ccc(C(O)C(CCC(CN2CCCCCC2)C(O)c2ccc(OCCCCC)cc2)CN2CCCCCC2)cc1 (centres undefined) | 3.22 | 2.73 | 1.43
CN(C)C(=S)N/N=C1/C(=O)Nc2ccc(OC(F)(F)F)cc21 | 1.94 | 1.64 | 0.75
Cc1cc(N)c2cc(NC(=O)CCC(=O)Nc3ccc4nc(C)cc(N)c4c3)ccc2n1 | 5.9 | 6.01 | 8.34
O=C(Nc1ccc(Cl)cc1)Nc1ccc(-c2ccc(-c3nc4ccccc4[nH]3)cc2)cc1 | 2.4 | 3.97 | 0.96
CC1(C)N=C(N)N=C(Nc2ccc(F)c(F)c2)N1 | 0.74 | 0.06 | -0.02

Structure (SMILES) | inhibition [1] [%] | inhibition [2] [%] | inhibition [3] [%]
CC(C)(C)[C@@H](Nc1ccc(C#N)c2ccccc12)C(=O)NC1(Cc2ccc(O)cc2)CCCC1 | 0.1 | -0.5 | 0.41
CC(C)NCc1cccc(-c2ccc(NC(=O)c3ccc(F)cc3)cc2)c1 | 3.19 | 3.2 | -0.76
O=C(Nc1ccc(Cl)cc1C(=O)Nc1ccncc1)c1ccc(Cl)cc1Cl | 6.71 | 5.88 | 5.53
CC1CN(c2ccc3[nH]cc(Sc4ccc(-c5cccs5)cc4)c3c2)CC(C)N1 (centres undefined) | -0.79 | -1.78 | -1.36
CN(C)c1ccc(-c2csc(C(=O)NCC3CCN(Cc4ccc(C(C)(C)C)cc4)C3)c2)cc1 (centres undefined) | -1.07 | -1.85 | -1.57
C#CCCC(=O)Nc1cccc(-c2cccc(-c3nc4cccc(C)c4[nH]3)c2)c1 | 3.2 | 1.23 | -1.87
CC(C)C(C(=O)Nc1ccc2c(c1)OCO2)c1ccc(Cl)cc1 (centres undefined) | 3.38 | 2.76 | 1.99
COc1ccccc1N1CCN(C(C(=O)NCc2ccc3c(c2)OCO3)c2ccc3c(c2)OCCCO3)CC1 (centres undefined) | 1.2 | 1.04 | 3.62
CCc1cc2c(cc1OCCN(C)C)N(C(=O)Nc1ccc(-c3ccncc3)c(Cl)c1)CC2 | 6.82 | 6.4 | 3.08
Cc1nc(N)nc(N)c1-c1ccc(Br)cc1 | 9.9 | 8.21 | 7.53
COc1ccc(CCNCCCCCNCCCc2ccc(Cl)cc2)cc1OC | -1.33 | -1.18 | 0.25
Cc1cccc2nc(-c3ccc(-c4cccc(NC(=O)NCc5cccc(F)c5)c4)cc3)[nH]c12 | -0.32 | 0.88 | -1.06
c1ccc(COc2ccccc2COc2ccccc2-c2ccc3cccnc3n2)cc1 | 0.28 | -0.32 | 5.87
Cc1nc(N)nc(N)c1OCc1cccc2ccccc12 | 0.2 | 1.33 | -1.23
O=C(Nc1ccc2c(c1)CCN(C1CCC1)CC2)c1cn(-c2ccccc2)nc1-c1ccccc1 | 5.38 | 3.65 | 0.52
Cc1cccc2nc(-c3ccc(-c4ccc(CN5CCN(CCN6CCOCC6)CC5)cc4)s3)[nH]c12 | 2.9 | 3.89 | 1.02
